Drawing on PubChem BioAssay (NCI), this text covers growth for 14 compounds.

This is part of a sample that, as a whole, favours compounds with a hit. Of some 83,000 tested, about 20% had one in any assay.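 The test compound was applied at a single concentration to cells in 96-well plates for 48 hours, and percent growth was recorded.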 Unmarked numbers belong to inactive results. Calls of active or inactive are those of the source. Rule for the calls: active = growth percent below 10; inactive = the rest.

Among the test systems are T-47D breast; BT-549 breast; MDA-MB-435 melanoma; SW-620 colon; MCF7 breast; HCT-116 colon; HCC-2998 colon; KM12 colon.
What all share (assay): NCI-60 one-dose screen, 48 h (100 = growth as untreated, 0 = no growth, -100 = all killed)
Common to all, as to settings: 10 µM unless noted

Take `O=[N+]([O-])c1c(S(=O)(=O)O)cc2cc(S(=O)(=O)O)ccc2c1[N+](=O)[O-]`: the growth was 109% in the assay on T-47D breast; 104% with BT-549 breast; 105% in the assay on MDA-MB-435 melanoma; 105% in the assay on SW-620 colon; 97.7% with MCF7 breast; 98.2% in the assay on HCT-116 colon. The results for the growth in the assay on HCC-2998 colon and with KM12 colon were 99.2% and 91.5%, respectively.

Consider `CN(C)c1ccc(C2CC(c3ccccc3)=NN2/C=C2\SC(=O)NC2=O)cc1` (configuration not stated), for which the growth in the assay on T-47D breast is 86.7%; in the assay on BT-549 breast, 87%; in the assay with MDA-MB-435 melanoma, 83.1%; in the assay with SW-620 colon, 83.9%; in the assay with MCF7 breast, 65.4%; with HCT-116 colon it was 85.9%. Further, the growth is 101% in the assay on HCC-2998 colon and 82.2% with KM12 colon.

`CCOC(=O)C(Cc1ccccc1)n1c(O)c(C=Nc2ccc(C(=O)OCCN(CC)CC)cc2)sc1=O` (configuration not stated): the growth in the assay on T-47D breast was 81.6%; in the assay with BT-549 breast, 96.3%; in the assay with MDA-MB-435 melanoma it was 90.1%; in the assay with SW-620 colon, 97.6%; in the assay on MCF7 breast it was 74.5%; in the assay on HCT-116 colon it was 104%. The results for the growth in the assay with HCC-2998 colon and in the assay on KM12 colon were 108% and 83.5%, respectively.

For `COc1ccc(OC)c(-c2ccc(-c3ccccc3N)c3[nH]c4ccccc4c23)c1`, the growth in the assay with T-47D breast was 62.8%; with BT-549 breast, 72.5%; with MDA-MB-435 melanoma it was 105%; in the assay on SW-620 colon it was 80.7%; with MCF7 breast, 69.8%; in the assay on HCT-116 colon, 61.6%. For the same compound, the growth was 102% in the assay on HCC-2998 colon and 72.9% in the assay with KM12 colon.

As to `O=C(CN1CCN(c2cc3c(cc2F)c(=O)c(C(=O)O)cn3C2CC2)CC1)Nc1ccc(C(=O)/C=C/c2ccc(Cl)cc2)cc1`, the growth with T-47D breast is 106%; with BT-549 breast it was 91.1%; in the assay with MDA-MB-435 melanoma, 101%; with SW-620 colon, 111%; with MCF7 breast, 91.7%; in the assay with HCT-116 colon it was 41.3%. The growth with HCC-2998 colon is 103%; in the assay with KM12 colon, 120%.

As for `CC(C)CCC[C@@H](C)[C@H]1CC[C@H]2[C@@H]3CC[C@H]4C/C(=N/O)CC[C@]4(C)[C@H]3CC[C@]12C`, the growth is 103% with T-47D breast; 108% with BT-549 breast; 103% in the assay with MDA-MB-435 melanoma; 97.9% in the assay on SW-620 colon; 103% in the assay on MCF7 breast; 109% with HCT-116 colon. Moreover, the growth is 86.3% in the assay on HCC-2998 colon and 108% in the assay with KM12 colon.

Consider `CC(=O)OC[Si](C)(C)c1ccccc1`, for which the growth is 105% in the assay with T-47D breast; 107% with BT-549 breast; 99.1% with MDA-MB-435 melanoma; 101% in the assay with SW-620 colon; 107% with MCF7 breast; 99.9% in the assay with HCT-116 colon. Also, the values for the growth in the assay with HCC-2998 colon and with KM12 colon were 122% and 110%, respectively.

`CN(C)c1nc(N)c(N=O)c(N)n1`: the growth in the assay on T-47D breast is 104%; in the assay with BT-549 breast it was 115%; with MDA-MB-435 melanoma, 110%; in the assay on SW-620 colon, 108%; with MCF7 breast, 102%; in the assay on HCT-116 colon, 105%. For the same compound, the growth in the assay on HCC-2998 colon is 113%; in the assay on KM12 colon, 108%.

Turning to `O=C1NCC(c2cc3ccccc3[nH]c2=O)Nc2ccccc21` (configuration not stated), the growth is 91% in the assay with T-47D breast; 96.3% in the assay with BT-549 breast; 107% in the assay on MDA-MB-435 melanoma; 102% in the assay on SW-620 colon; 103% with MCF7 breast; 92.6% with HCT-116 colon. In addition, the results for the growth with HCC-2998 colon and in the assay with KM12 colon were 104% and 103%, respectively.

Consider `CCNC(=O)CCCCC(=O)c1c(C)[nH]c(/C=C2\N=C(c3ccc[nH]3)C=C2OC)c1C`, for which the growth in the assay on T-47D breast was -46.3% (active); in the assay on BT-549 breast, -36.1% (active); in the assay on MDA-MB-435 melanoma it was -18.4% (active); in the assay with SW-620 colon it was -65.4% (active); in the assay with MCF7 breast, -17.4% (active); in the assay with HCT-116 colon it was -100% (active). For the same compound, the growth with HCC-2998 colon was 48.6%; in the assay with KM12 colon, -56.9% (active).

`COc1ccc2c(c1)NC(=O)CN2c1nc(C)nc2ccccc12`: the growth was 55.5% with T-47D breast; 1.24% (active) in the assay with BT-549 breast; 1.13% (active) in the assay on MDA-MB-435 melanoma; 22% in the assay on SW-620 colon; 14.9% in the assay on MCF7 breast; 0.468% (active) with HCT-116 colon. The figures for the growth with HCC-2998 colon and with KM12 colon were 16.6% and 8.92% (active), respectively.

With `NC(N)=NC(N)=Nc1ccccc1-c1ccccc1`, the growth was 108% with T-47D breast; 131% in the assay on BT-549 breast; 103% in the assay with MDA-MB-435 melanoma; 107% with SW-620 colon; 110% in the assay with MCF7 breast; 102% in the assay with HCT-116 colon. Besides, the growth with HCC-2998 colon is 105%; in the assay on KM12 colon, 107%.

For `COc1cccc(-c2nc3sccn3c2-c2ccnc(NCCNS(=O)(=O)c3ccccc3)n2)c1`, the growth in the assay with T-47D breast is 9.54% (active); in the assay on BT-549 breast, 58.2%; in the assay on MDA-MB-435 melanoma, 29.8%; in the assay on SW-620 colon, 106%; with MCF7 breast, 53.3%; with HCT-116 colon it was 49.7%. In addition, the growth in the assay on HCC-2998 colon is 119%; in the assay with KM12 colon it was 53.4%.

Turning to `COc1ccc(-c2nc(-c3nc4ccc(F)cc4[nH]3)cc3c2[nH]c2ccccc23)cc1`, the growth in the assay on T-47D breast is 40.8%; in the assay on BT-549 breast it was 41.8%; in the assay with MDA-MB-435 melanoma, 27.5%; in the assay on SW-620 colon, 48.3%; with MCF7 breast it was 32.2%; in the assay on HCT-116 colon, 25.3%. Also, the figures for the growth in the assay with HCC-2998 colon and with KM12 colon were 30.9% and 23.4%, respectively.
